Compounds with a hit are over-represented: about 1.4% of the library has one in this group of screens.
BCLXL inh = inhibitors of human Bcl-xL. Q07817. 320,000 compounds, 0.7% hits. inhibition, % at 10.9 µM. AID 2129. GST-Bcl-xL / FITC-Bim BH3 peptide fluorescence polarization;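 active means inhibition above the mean of all tested compounds plus 3 SD, cutoff set per campaign, cut at about 30% in these data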;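 further: 0% = DMSO wells and 100% = unlabeled Bim-BH3 peptide competitor; inhibitors lower millipolarization by displacing the labeled peptide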
Target sequence (Q07817 whole entry, looked up): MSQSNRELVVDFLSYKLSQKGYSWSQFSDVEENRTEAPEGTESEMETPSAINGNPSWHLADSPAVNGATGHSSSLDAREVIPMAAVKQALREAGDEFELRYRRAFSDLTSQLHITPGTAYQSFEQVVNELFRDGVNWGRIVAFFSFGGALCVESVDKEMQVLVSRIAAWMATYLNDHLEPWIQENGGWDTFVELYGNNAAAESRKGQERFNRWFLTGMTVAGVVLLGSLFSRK
MEX-5 binding = C. elegans MEX-5 TCR-2 RNA binding activity. 300,000 compounds, 0.38% hits. MEX-5/FITC-TCR2 RNA binding, fluorescence polarization; active compounds read low. activity score (negative = inhibition of binding), % at 10 µM;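 active means inhibition past about -25% in most replicates, and total fluorescence under double the plate's negative control median, limit read from the data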;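 further: 0% = DMSO and -100% = 5 µM competing unlabeled TCR2 RNA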
eLon inh = inhibitors of E. coli Lon protease. purified E. coli Lon protease, fluorescence polarization. inhibition, % at 7.94 µM. 360,000 compounds, 0.42% hits. AID 602123; in the data active means inhibition above about 13%, passing the limit was not always enough;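 further: 0% = enzyme with probe and DMSO and 100% = no enzyme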
MCL1 BIM primary = disrupts human MCL1 binding to BIM-BH3 peptide | Q07820 | GST-MCL1 / FITC-Bim-BH3 fluorescence polarization | inhibition, % at 10.9 µM | 320,000 compounds, 0.68% hits | AID 2057;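 active means inhibition above the mean inhibition of all tested compounds plus 3 SD, set per campaign, cut at about 40% in these data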;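 further: 0% = DMSO wells and 100% = unlabeled Bim-BH3 peptide control; higher means more loss of mP so more displacement of Bim peptide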
Target sequence (Q07820 whole entry, looked up): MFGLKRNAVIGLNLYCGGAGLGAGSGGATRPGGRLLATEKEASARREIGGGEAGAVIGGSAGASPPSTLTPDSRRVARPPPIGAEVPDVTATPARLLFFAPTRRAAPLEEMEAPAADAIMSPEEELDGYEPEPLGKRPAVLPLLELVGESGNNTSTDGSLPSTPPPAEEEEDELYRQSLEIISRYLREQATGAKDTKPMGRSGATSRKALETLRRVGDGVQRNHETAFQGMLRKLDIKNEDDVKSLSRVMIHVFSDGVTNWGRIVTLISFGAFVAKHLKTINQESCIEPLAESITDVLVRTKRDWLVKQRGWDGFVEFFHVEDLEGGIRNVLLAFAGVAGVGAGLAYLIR
GLD-1 RNA inh = GLD-1-TGE RNA interaction inhibition (C. elegans) | 320,000 compounds, 0.44% hits | AID 2280 | Q17339 | purified GLD-1 + fluorescein TGE RNA, fluorescence polarization | inhibition, % at 5.96 µM;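 active means percent inhibition above a per-plate cutoff, the plate mean of test compounds plus 3 SD, cut at about 30% in these data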;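 further: 0% = DMSO wells with GLD-1 and probe and 100% = wells lacking GLD-1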
eLon confirm = E. coli Lon inhibition confirmation; shares compounds with eLon inh; purified E. coli Lon, fluorescence polarization; inhibition, % at 7.94 µM; 1,400 compounds, 31% hits; in the data active means inhibition above about 16%;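 further: 0% = enzyme with probe and DMSO and 100% = no enzyme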
* hit, by the source's call.

`O=C(NCCOC(=O)c1ccc(Cl)cc1)c1cccnc1` gave BCLXL inh 1.2, MEX-5 binding 0.8, eLon inh 15.7*, MCL1 BIM primary 2.3, GLD-1 RNA inh 6.0 and eLon confirm -9.4.
Screening COc1ccc(NC(=O)Nc2ccc(OCc3ccccc3)cc2)cn1 returned MEX-5 binding -37.2*, eLon inh 24.9* and eLon confirm 24.7*.
`COc1ccc(CCNC(=O)C(C)SCc2ccccc2)cc1` (configuration not stated) gave BCLXL inh 4.8, MEX-5 binding 0.8, eLon inh 19.1*, MCL1 BIM primary 11.0, GLD-1 RNA inh 2.8 and eLon confirm -5.0.
Screening Cc1ccc(N(CC(=O)N2CCCC2)S(C)(=O)=O)c(C)c1 returned BCLXL inh 0.2, MEX-5 binding 5.6, eLon inh 35.8*, MCL1 BIM primary 5.4, GLD-1 RNA inh 4.2 and eLon confirm 6.8.
`Cc1cc(C)cc(NC(=O)CSc2nc(=O)n(CCCN3CCOCC3)c3c2CCCC3)c1` gave BCLXL inh 3.0, MEX-5 binding 0.9, eLon inh -1.3, MCL1 BIM primary 2.8 and GLD-1 RNA inh 0.8.
For O=C1ON=C(c2ccccc2)/C1=C/c1cccnc1 the results were eLon inh 17.4* and eLon confirm 3.3.
For Nc1scc2c(C(=O)N/N=C/c3ccc(Cl)cc3)nn(-c3ccccc3)c(=O)c12 the results were BCLXL inh 42.6*, MEX-5 binding -3.8, eLon inh 14.7*, MCL1 BIM primary 40.5*, GLD-1 RNA inh 11.5 and eLon confirm 16.6*.
O=C(NCc1cccc(Cl)c1)c1cccc(S(=O)(=O)N2CCCC2)c1 was read as BCLXL inh -0.6, eLon inh 6.7, MCL1 BIM primary -5.3 and GLD-1 RNA inh 3.9.
COc1ccc(CN2C[C@H]3CON(C)[C@H]3C[C@H]2c2ccc(-c3ccccc3)cc2)cc1 was read as eLon inh 9.1.
For COC(=O)c1nn(-c2cccc(C(F)(F)F)c2)ccc1=O the results were BCLXL inh 5.3, MEX-5 binding 2.3, eLon inh 19.5*, MCL1 BIM primary 1.8, GLD-1 RNA inh 9.1 and eLon confirm -8.8.
Screening CCNc1nc2c(c(=O)[nH]c(=O)n2C)n1CC(C)C returned BCLXL inh 2.4, MEX-5 binding 1.9, eLon inh 1.6, MCL1 BIM primary -2.3 and GLD-1 RNA inh 4.1.
COc1ccc(NC(=O)C2CCCN2C(=O)Nc2ccc(OC)cc2)cc1 (configuration not stated) was read as MEX-5 binding 0.6 and eLon inh -6.0.
For CCOc1cc(C)c(S(=O)(=O)NC2CCCCC2)cc1C the results were BCLXL inh 3.5, MEX-5 binding 1.0, eLon inh -1.5, MCL1 BIM primary 5.5 and GLD-1 RNA inh -0.9.
CCN1/C(=C\C=C(C(C)=O)C(C)=O)Sc2ccccc21 was read as BCLXL inh -132.6, MEX-5 binding inconclusive, eLon inh -463.3, MCL1 BIM primary -182.3 and GLD-1 RNA inh -241.4.
Screening COc1ccc(NC(=O)Nc2cc(C(=O)O)ccc2N2CC3CC(C2)c2cccc(=O)n2C3)c(OC)c1 (configuration not stated) returned BCLXL inh 9.9, MEX-5 binding -1.0, eLon inh 3.0, MCL1 BIM primary 15.6 and GLD-1 RNA inh 5.9.
Screening COc1ccc(NC(=O)N2c3ccc(OC)cc3C(C)=CC2(C)C)cc1 returned BCLXL inh 10.6, MEX-5 binding 1.3, eLon inh -0.8, MCL1 BIM primary 0.4 and GLD-1 RNA inh 15.7.
`CC(=O)C1=C(O)C(=O)N(c2ccc(Br)cc2)C1c1ccc(Br)cc1` (configuration not stated) gave BCLXL inh 2.5, MEX-5 binding -0.7, eLon inh 30.2*, MCL1 BIM primary -2.3, GLD-1 RNA inh 6.2 and eLon confirm -7.1.
Clc1cccc(-c2nc3ccc(Cl)cn3c2Cc2ccsc2)c1 was read as eLon inh 19.6* and eLon confirm 112.7*.
Screening COc1ccc(C(=O)OCC(=O)Nc2ccc(F)c(F)c2)cc1OC returned BCLXL inh 10.1, MEX-5 binding 1.4, eLon inh 14.0*, MCL1 BIM primary 2.2, GLD-1 RNA inh -1.0 and eLon confirm -3.6.
For CC(C)CC1(C)NC(=O)N(CC(=O)Nc2ccc3c(c2)CCC3)C1=O (configuration not stated) the results were BCLXL inh -0.8, MEX-5 binding 0.8, eLon inh -2.4, MCL1 BIM primary -4.8 and GLD-1 RNA inh 2.8.
For COC(=O)c1cc(=O)c2c(C)nc(C(Cl)(Cl)Cl)nc2[nH]1 the results were BCLXL inh 5.1, MEX-5 binding 1.1, eLon inh -9.1, MCL1 BIM primary 10.0 and GLD-1 RNA inh 4.7.
Screening CC(=O)c1cc(-c2ccccc2)[nH]c1N1CCOCC1 returned BCLXL inh 17.0, MEX-5 binding -0.3, eLon inh 63.5*, MCL1 BIM primary 9.5, GLD-1 RNA inh 6.4 and eLon confirm -0.8.
Screening Cc1noc(C)c1NC(=O)N(C)C[C@@H]1OCc2cnnn2CCCC(=O)N([C@@H](C)CO)C[C@@H]1C returned eLon inh -1.4.
CCOC(=O)C1(Cc2cccc(Cl)c2)CCCN(C(=O)c2cc(C(C)C)nn2C)C1 (configuration not stated) was read as BCLXL inh 5.7, MEX-5 binding 1.9, eLon inh 3.4, MCL1 BIM primary 4.5 and GLD-1 RNA inh 7.5.
Screening O=C(Nc1cccc(S(=O)(=O)N2CCCCC2)c1)c1ccc2c(=O)n3c(nc2c1)CCCCC3 returned BCLXL inh 6.5, MEX-5 binding -1.8, eLon inh 25.3*, MCL1 BIM primary -0.6, GLD-1 RNA inh 2.8 and eLon confirm 6.0.
`O=C(C[C@H]1C/C=C\CC[C@H](Cc2ccc(F)cc2)C(=O)OC[C@H]2CCCN2C1=O)N[C@@H](CO)Cc1ccccc1` gave eLon inh 39.8*, GLD-1 RNA inh 1.6 and eLon confirm 5.3.
For CCCCn1c(N)c(N(CCC(C)C)C(=O)C2=COCCO2)c(=O)[nH]c1=O the results were BCLXL inh 16.1, MEX-5 binding -10.8, eLon inh 36.2*, MCL1 BIM primary 19.8, GLD-1 RNA inh 11.9 and eLon confirm 4.5.
